Results taken from PubChem BioAssay AID1159580 (chemical genetic matrix, 2015).
Among all 5,500 compounds or so, about 2,000 (36%) were called active. About 18% were inconclusive and are not listed. Rule as the data show it: active = normalized growth mostly below about 0.91 (no sharp cut-off); inconclusive = no clear call, values can overlap the other calls; inactive = mostly above about 0.92. This is one part of the list.

Test: chemical genetic growth profiling, strain panel (AID 1159580);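 also: tested at 20 µM; growth read once vehicle control cultures reached saturation at 30 °C; 1 = growth at the plate median or of vehicle wells; lower values mean less growth of the strain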
Conditions: S. cerevisiae deletion strains, growth OD

Measured: normalized growth

CC(=O)NCCCS(=O)(=O)O
inactive: locus YAL021C, strain ccr4, stronger effect = lower value 0.994 | locus YAL026C, strain drs2, stronger effect = lower value 1.02 | locus YAL030W, strain snc1, stronger effect = lower value 1.01 | locus YBL061C, strain skt5, stronger effect = lower value 1.01 | locus YBR009C, strain hhf1, stronger effect = lower value 1.02 | locus YBR023C, strain chs3, stronger effect = lower value 1.02 | locus YBR171W, strain sec66, stronger effect = lower value 1.03 | locus YBR231C, strain swc5, stronger effect = lower value 1.02 | locus YBR279W, strain paf1, stronger effect = lower value 1.02 | locus YCL011C, strain gbp2, stronger effect = lower value 1.01 | locus YCL016C, strain dcc1, stronger effect = lower value 1.02 | locus YCL061C, strain MRC1, stronger effect = lower value 1.02 | locus YCL069W, strain vba3, stronger effect = lower value 1.01 | locus YCR088W, strain abp1, stronger effect = lower value 1.01 | locus YDL005C, strain med2, stronger effect = lower value 1.01 | locus YDL040C, strain nat1, stronger effect = lower value 1.02 | locus YDR001C, strain nth1, stronger effect = lower value 1.01 | locus YDR069C, strain doa4, stronger effect = lower value 1.01 | locus YDR137W, strain rgp1, stronger effect = lower value 1.03 | locus YDR159W, strain sac3, stronger effect = lower value 1.01 | locus YDR195W, strain ref2 1.02 | locus YDR297W, strain sur2, stronger effect = lower value 1.01 | locus YDR334W, strain swr1, stronger effect = lower value 1.01 | locus YDR335W, strain msn5, stronger effect = lower value 1.01 | locus YDR392W, strain spt3, stronger effect = lower value 0.984 | locus YEL003W, strain gim4, stronger effect = lower value 1.01 | locus YEL037C, strain rad23, stronger effect = lower value 1.01 | locus YEL061C, strain CIN8 (second series), stronger effect = lower value 1 | locus YER015W, strain faa2, stronger effect = lower value 1.01 | locus YER016W, strain bim1, stronger effect = lower value 1.02 | locus YER111C, strain swi4, stronger effect = lower value 1.02 | locus YER155C, strain BEM2 (second series), stronger effect = lower value 1.04 | locus YFR010W, strain ubp6, stronger effect = lower value 1.01 | locus YGL167C, strain pmr1, stronger effect = lower value 1.01 | locus YGL173C, strain kem1, stronger effect = lower value 1.02 | locus YGL227W, strain vid30, stronger effect = lower value 1.02 | locus YGL240W, strain doc1, stronger effect = lower value 1.02 | locus YGL253W, strain hxk2, stronger effect = lower value 1.01 | locus YHR013C, strain ard1, stronger effect = lower value 1.05 | locus YHR027C, strain rpn1, stronger effect = lower value 1.01 | locus YHR030C, strain SLT2, stronger effect = lower value 1.03 | locus YHR079C, strain IRE1, stronger effect = lower value 1.04 | locus YHR142W, strain chs7, stronger effect = lower value 1.01 | locus YJL092W, strain hpr5, stronger effect = lower value 1.01 | locus YJL095W, strain BCK1 (second series), stronger effect = lower value 1.01 | locus YJL095W, strain BCK1, stronger effect = lower value 1.01 | locus YJL115W, strain asf1, stronger effect = lower value 1.01 | locus YJL129C, strain trk1, stronger effect = lower value 1.01 | locus YJL154C, strain vps35, stronger effect = lower value 1.01 | locus YJL164C, strain tpk1, stronger effect = lower value 1 | locus YJL166W, strain qcr8, stronger effect = lower value 1.02 | locus YJL187C, strain SWE1, stronger effect = lower value 1.01 | locus YJR066W, strain TOR1, stronger effect = lower value 0.989 | locus YKL160W, strain elf1, stronger effect = lower value 1.02 | locus YKR026C, strain gcn3, stronger effect = lower value 0.993 | locus YKR091W, strain srl3, stronger effect = lower value 1.02 | locus YLL001W, strain dnm1, stronger effect = lower value 1.02 | locus YLL026W, stronger effect = lower value 1.02 | locus YLL041C, strain sdh2, stronger effect = lower value 1.01 | locus YLR027C, strain aat2, stronger effect = lower value 1.02 | locus YLR113W, strain HOG1, stronger effect = lower value 0.97 | locus YLR221C, strain rsa3, stronger effect = lower value 1.01 | locus YLR258W, strain gsy2, stronger effect = lower value 1.01 | locus YLR262C, strain YPT6 (second series), stronger effect = lower value 1.02 | locus YLR320W, strain mms22, stronger effect = lower value 1.01 | locus YLR342W, strain FKS1, stronger effect = lower value 1.01 | locus YLR357W, strain rsc2, stronger effect = lower value 1.06 | locus YLR370C, strain arc18, stronger effect = lower value 1.01 | locus YLR384C, strain iki3, stronger effect = lower value 1.02 | locus YML120C, strain ndi1, stronger effect = lower value 1.01 | locus YMR058W, strain fet3, stronger effect = lower value 1.02 | locus YMR125W, strain sto1, stronger effect = lower value 1.03 | locus YMR129W, stronger effect = lower value 1 | locus YMR205C, strain PFK2, stronger effect = lower value 1.03 | locus YMR231W, strain pep5, stronger effect = lower value 1.01 | locus YNL071W, strain lat1, stronger effect = lower value 1.02 | locus YNL183C, strain NPR1, stronger effect = lower value 1 | locus YNL209W, strain ssb2, stronger effect = lower value 1.01 | locus YNL248C, strain rpa49, stronger effect = lower value 1.01 | locus YNL322C, strain KRE1 (second series), stronger effect = lower value 1.01 | locus YNR049C, strain mso1, stronger effect = lower value 1.02 | locus YOR001W, strain rrp6, stronger effect = lower value 1.01 | locus YOR070C, strain gyp1, stronger effect = lower value 1.01 | locus YOR080W, strain dia2, stronger effect = lower value 1.01 | locus YOR083W, strain WHI5, stronger effect = lower value 0.998 | locus YOR106W, strain vam3, stronger effect = lower value 1.01 | locus YOR231W, strain MKK1, stronger effect = lower value 1.02 | locus YOR265W, strain rbl2, stronger effect = lower value 1.01 | locus YOR270C, strain vph1, stronger effect = lower value 1.04 | locus YOR290C, strain snf2, stronger effect = lower value 1.01 | locus YPL051W, strain arl3, stronger effect = lower value 1.01 | locus YPL078C, strain atp4, stronger effect = lower value 1.02 | locus YPL106C, strain sse1, stronger effect = lower value 1.02 | locus YPL240C, strain hsp82, stronger effect = lower value 1.01 | locus YPL256C, strain CLN2, stronger effect = lower value 1.02
